Screening results as filed in PubChem BioAssay.
Only some compounds are listed: those with a hit (about 9.4% of all), similar ones and a draw of the others.
FLuc modulator – counter-screen for miR-21 project: firefly luciferase inhibitors or activators; P08659; purified FLuc, Km substrates, luminescence inhibition; Potency, µM (doses to about 57.5 µM), for the others: top-dose activity change, negative = inhibition, hits mostly inhibitors; hit rate 6.9% among 360,000; AID 588342;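 further: plate controls were vehicle for no effect and reference inhibitor for full effect; nearly all actives have a fitted effect of over 55% in size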
Target sequence (P08659 whole entry, looked up): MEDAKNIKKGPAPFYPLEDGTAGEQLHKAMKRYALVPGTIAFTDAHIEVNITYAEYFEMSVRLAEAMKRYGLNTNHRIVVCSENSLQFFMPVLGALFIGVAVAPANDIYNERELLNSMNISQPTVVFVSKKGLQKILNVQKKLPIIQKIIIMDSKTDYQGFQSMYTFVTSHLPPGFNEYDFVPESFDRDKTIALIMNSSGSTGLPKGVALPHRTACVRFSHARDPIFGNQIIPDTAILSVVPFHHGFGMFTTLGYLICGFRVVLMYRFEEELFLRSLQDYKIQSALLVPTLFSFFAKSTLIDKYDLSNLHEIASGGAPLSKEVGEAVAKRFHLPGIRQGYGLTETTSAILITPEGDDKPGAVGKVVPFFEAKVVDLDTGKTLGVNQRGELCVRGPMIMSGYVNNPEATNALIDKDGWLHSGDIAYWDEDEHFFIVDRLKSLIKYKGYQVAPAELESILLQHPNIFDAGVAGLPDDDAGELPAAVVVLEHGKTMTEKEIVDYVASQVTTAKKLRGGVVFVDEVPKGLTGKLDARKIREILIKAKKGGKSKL
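Purified P. pyralis luciferase, 10 nM final, with Km-level 10 uM D-luciferin and 10 uM ATP in 50 mM Tris acetate pH 7.5, 10 mM Mg acetate, 0.01% Tween-20, 0.05% BSA; 6-point qHTS titration about 60 µM downward; luminescence read.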
SMN2 splice up – increases expression of the SMN2 splice variant | HEK293 SMN2-luciferase splicing reporter, luminescence, 30-36 h | Potency, µM (highest dose often 46.1 µM), for inactives: top-dose activity change, positive = activation, most hits filed as activators | hit rate 2.8% among 210,000; further: % of control where 0% means no effect; nearly all actives have a fitted effect of over 55% in size
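qHTS luciferase splicing reporter: luminescence rises when SMN2 exon 7 is included in transfected HEK293 cells. Compound exposure lasted 30-36 h at 37C, with 4.5 mM final sodium butyrate as control, followed by a ONE-Glo read.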
NPC1 prom act – activators of NPC1 promoter; Huh7 NPC1 promoter luciferase reporter, 24 h; Potency, µM (titrated, usually from 9.22 µM), for inactives: top-dose activation, actives largely listed as activators; hit rate 2.4% among 320,000; AID 485313; further: % of control where 0% means no effect; nearly all actives have a fitted effect of over 60% in size
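Quantitative HTS used a cell-based reporter: Huh7 cells stably bearing the NPC1 promoter upstream of luciferase were treated with compounds for 24 h, and promoter activation was read as luminescence.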
ELG1 repair inh – blocks ELG1-dependent DNA repair in HEK293T cells; HEK293T ELG1-luciferase reporter, luminescence, 16 h; DNA damage induced by 5-fluorouridine; Potency, µM (doses to about 46.1 µM), without a hit: at the top dose activity change, negative = inhibition, hits mostly inhibitors; hit rate 2.3% among 330,000; further: on the % scale 0 is the no-effect control and ±100 the full control effect; nearly all actives have a fitted effect of over 55% in size
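DMSO vehicle served as the neutral condition. Each well held 2,000 cells given 5-fluorouridine plus compound; after 16 hr at 37 °C/5% CO2, ONE-Glo was added and luciferase measured 30 min later.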
ELG1 genotoxic – genotoxicity induction in ELG1-luciferase HEK293T cells | Potency, µM (titrated, usually from 46 µM), without a hit: at the highest dose activity change, positive = activation, usual class: activators | HEK293T ELG1-luciferase reporter, luminescence, 16 h | hit rate 1.3% among 330,000; further: % of control where 0% means no effect; nearly all actives have a fitted effect of over 60% in size
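HEK293T cells expressing luciferase-tagged ELG1 were treated with compound or DMSO for 16 hr at 37°C. Luciferase activity was then read after 30 min with ONE-Glo at room temperature; rising signal flags genetic stress.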
Rab9 promoter act – activators of Rab9 promoter; Huh7 Rab9 promoter-luciferase reporter, luminescence, 24 h; Potency, µM (top dose mostly 9.22 µM), for the others: top-dose activation, negative = inhibition, hits mostly activators; hit rate 2.8% among 320,000; AID 485297; further: % of control where 0% means no effect; nearly all actives have a fitted effect of over 60% in size
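Measured in stably transfected Huh7 cells bearing a Rab9 promoter–luciferase construct: 24 h compound treatment at 37 °C, followed by luminescence detection.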
Active calls of the source: *; ? = inconclusive; nt = no result shown; [ ] = remark or other dose. The call rests on the fitted dose curve; in most records, active means well fitted curve in the direction sought with a large enough effect; inconclusive means small, poorly fitted or top-dose-only effect, or another doubt; inactive means no such curve, though single readings can be large; an effect the other way counts as inactive or inconclusive. Potency means the concentration at half of the fitted maximal effect.

SMILES	FLuc modulator	SMN2 splice up	NPC1 prom act	ELG1 repair inh	ELG1 genotoxic	Rab9 promoter act
COC(=O)C1=C(C)NC(C)=C(C(=O)OC)C1c1ccc(C)o1	1%	nt	-3%	0%	3%	-4%
CC1=C(c2ccc(C)cc2)S(=O)(=O)N=C1N1CCN(c2ccccc2)CC1	-1%	nt	nt	nt	nt	nt
COc1cc(OC)c2c(c1)OC1Cc3cc(OC)c(OC)cc3C2O1 (centres undefined)	nt	-4%[9.22 µM]	nt	nt	nt	nt
COC(=O)c1scc(-c2ccc(C)cc2)c1S(=O)(=O)Nc1cc(C)c(Cl)cc1OC	-8%	nt	nt	nt	nt	nt
O=C(Nc1nnc(C2CCCCC2)s1)c1ccc(Br)s1	?	3.2µM*	0.5µM*	?	?	1.8µM*
Nc1nc(-c2ccc3c(c2)OCCO3)cs1	9.5µM*	16µM*	3.5µM*	?	21µM*	3.5µM*
O=C(Cc1ccc(Cl)cc1)Nc1ccc2oc(-c3ccccc3F)nc2c1	-14%	14%	nt	nt	nt	nt
O=C(N/N=C/C=C\c1ccccc1[N+](=O)[O-])c1cc(-c2ccccc2)nc2ccccc12	12µM*	0%	2%	?	0%	-5%
COc1ccc(/C(C)=N/OCC(=O)N=Nc2c(O)[nH]c3ccc(Br)cc23)cc1	0%	-33%	-1%	?	0%	0%
COC(=O)CSCc1nc(-c2ccc(C(=O)OC)cc2)oc1C	-22%	nt	nt	nt	nt	nt
CCOc1ccc(C(=O)OCc2cc(=O)n3nc(C4CCCCC4)sc3n2)cc1	-16%	nt	nt	nt	nt	nt
CCN(C(=O)c1ccco1)c1nnc(-c2cccnc2)s1	13µM*	nt	?	?	?	?
C/C(=N\NC(=O)C1CC1)c1cccc(NC(=O)c2cccc(Cl)c2)c1	?	22%	3%	?	0%	2%
CCC1(c2ccc(Cl)cc2)NC(=O)N(CC(=O)NCc2ccc(F)cc2)C1=O (centres undefined)	2%	nt	1%	-10%	-10%	0%
CSc1ccccc1C(=O)OCC(=O)N1CCCC1=O	-2%	nt	0%	12%	2%	-4%
Cc1cc(C)cc(NC(=O)c2sc3nc(-c4ccccc4)cn3c2C)c1	-11%	nt	nt	nt	nt	nt
Cc1ccc(C2=CC(c3c(F)cccc3Cl)n3ncnc3N2)cc1C (centres undefined)	-12%	nt	nt	nt	nt	nt
COc1cc(SC)ccc1C(=O)Nc1cccc(C)n1	3.4µM*	11µM*	?	?	?	2µM*
COc1ccccc1NC(=O)C(=O)c1cn(CC(=O)N2CCOCC2)c2ccccc12	4.8µM*	nt	?	?	?	?
O=[N+]([O-])c1ccc(Oc2ccc(OCc3ccccc3)cc2)nc1	-5%	nt	-6%	-24%	-2%	-3%
COC(=O)c1sc(-c2ccc(C(C)(C)C)cc2)cc1NC(=O)CSCC(=O)O	3.4µM*	nt	4%	9%	9%	-2%
COc1ccccc1CNC(=O)c1cccn1-c1nnc(N2CCCC2)s1	3%	nt	nt	nt	nt	nt
O=C(Nc1ccc2ccccc2c1)[C@H]1C[C@@H]1[C@H](NP(=O)(c1ccccc1)c1ccccc1)c1ccccc1	nt	-16%	nt	nt	nt	nt
CCCOc1cccc(C(=O)N(Cc2ccc(C)o2)C2CCS(=O)(=O)C2)c1 (centres undefined)	5%	-2%	nt	nt	nt	nt
COc1ccc(/C=N/NC2=NCCCCC2)c(OC)c1	17µM*	?	8%	25%	3%	9%
Cc1cccc(C)c1OCc1cc(C(=O)N2CCC(c3ccncc3)CC2)no1	13µM*	nt	6%	?	10%	1%
COc1ccc2c(c1)O[C@@H](c1cccc(C(F)(F)F)c1)[C@H](OC(=O)NS(=O)(=O)c1ccc(F)cc1)C2=O	nt	17%	nt	nt	nt	nt
O=C(OCc1ccccc1)c1cccc(-c2nnn(Cc3ccccc3)n2)c1	-3%	7.9µM*	27%	?	?	17%
CCOc1ccc(OCc2ccc(C(=O)Nc3ccc(Cl)cn3)o2)cc1	?	18µM*	?	6%	1%	28%
N=c1ccn2c(n1)O[C@H]1[C@@H](O)[C@@H](CO)O[C@H]12	nt	-36%	nt	nt	nt	nt
